Bioassay records deposited in PubChem BioAssay by several laboratories.
CSC inhib – cancer stem cell viability inhibitors, primary screen, luminescence. cancer stem cell-like cells viability. inhibition, % at 7.5 µM. actives 1.1% (n = 300,000). AID 2717, 2010; in the data active means inhibition above about 75%; tested in HMLE shEcad cells
Gli-Sufu block – Gli-Sufu pathway antagonists, primary screen, luciferase luminescence, Sufu-KO-LIGHT cells, uHTS; actives 0.74% (n = 340,000); AID 588413, 2011; inhibition, % at 5 µM; Sufu-KO-LIGHT fibroblasts, Gli luciferase reporter luminescence;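 active means inhibition above about 55%, limit read from the data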;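 further: 0% = DMSO-treated cells and 100% = wells with medium but no cells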
MPTP inh – mitochondrial permeability transition pore inhibitors, primary screen, biochemical, isolated mouse mitochondria, absorbance. Ca2+ swelling absorbance, 30 min. inhibition, % at 10 µM. actives 1.4% (n = 360,000). AID 602449, 2012;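 active means inhibition of 50% or more, scaled per plate between neutral and stimulator controls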;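 further: 0% = DMSO wells given calcium and 100% = 1 mM EGTA wells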
Beta apoptosis – inhibitors of cytokine-induced beta cell apoptosis, primary screen, luminescence. INS-1E cytokine-induced death, ATP luminescence, 48 h; percent of positive-control rescue, neutral wells zero. protection from apoptosis, % (test concentration not listed). actives 0.8% (n = 300,000). AID 435005, 2010;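 active means Every replicate reaches about 75%, or at least half do and their mean reaches it too, limit read from the data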;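 further: 0% = cytokine-treated negative control wells and 100% = positive control rescue; higher means more ATP so stronger rescue from cytokine killing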
Mdm2 MdmX PPI – inhibitors of human Mdm2-MdmX association, primary screen, cell-based, luminescence, split luciferase, SaOS-2, uHTS | Protein Mdm4 (Homo sapiens) + E3 ubiquitin-protein ligase Mdm2 (Homo sapiens), … | SaOS-2 split-luciferase Mdm2/MdmX complementation | inhibition, % at 8 µM | actives 3% (n = 330,000);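 active means inhibition of at least 50% at 8 µM in the primary screen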
Target sequence (O15151 whole entry, looked up): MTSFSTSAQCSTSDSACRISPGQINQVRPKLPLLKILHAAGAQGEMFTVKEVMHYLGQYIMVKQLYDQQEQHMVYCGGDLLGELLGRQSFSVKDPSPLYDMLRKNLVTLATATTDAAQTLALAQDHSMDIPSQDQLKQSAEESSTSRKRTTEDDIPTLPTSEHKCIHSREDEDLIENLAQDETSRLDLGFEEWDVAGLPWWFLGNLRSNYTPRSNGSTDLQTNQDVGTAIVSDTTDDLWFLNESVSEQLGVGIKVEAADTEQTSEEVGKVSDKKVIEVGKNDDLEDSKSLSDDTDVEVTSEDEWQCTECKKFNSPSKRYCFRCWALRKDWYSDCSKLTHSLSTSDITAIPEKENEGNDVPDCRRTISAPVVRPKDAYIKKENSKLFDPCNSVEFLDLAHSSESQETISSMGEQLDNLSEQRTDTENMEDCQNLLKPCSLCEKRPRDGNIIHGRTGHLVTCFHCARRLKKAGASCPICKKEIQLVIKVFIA
Target sequence (Q00987 whole entry, looked up): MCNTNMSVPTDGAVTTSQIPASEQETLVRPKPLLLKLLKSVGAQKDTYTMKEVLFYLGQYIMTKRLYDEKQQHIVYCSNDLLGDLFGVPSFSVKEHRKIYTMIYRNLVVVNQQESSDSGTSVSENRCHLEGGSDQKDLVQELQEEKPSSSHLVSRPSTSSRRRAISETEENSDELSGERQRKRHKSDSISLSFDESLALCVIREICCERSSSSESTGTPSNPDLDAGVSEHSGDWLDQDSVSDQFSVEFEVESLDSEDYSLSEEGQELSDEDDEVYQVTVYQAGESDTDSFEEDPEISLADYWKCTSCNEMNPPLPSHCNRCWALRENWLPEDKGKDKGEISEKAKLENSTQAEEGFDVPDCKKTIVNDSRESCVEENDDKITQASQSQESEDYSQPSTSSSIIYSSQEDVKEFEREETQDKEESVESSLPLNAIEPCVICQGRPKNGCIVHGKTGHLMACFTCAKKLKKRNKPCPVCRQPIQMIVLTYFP
NR3A LBD binder – binders of NR3A ligand-binding domain, primary screen, biophysical, differential scanning fluorimetry, uHTS; Glutamate receptor ionotropic, NMDA 3A (GRIN3A) ligand-binding domain; NR3A LBD differential scanning fluorimetry, Tm shift; 0% = protein alone, 100% = glycine-bound protein; Tm shift relative to glycine control, % at 25 µM; actives 2.5% (n = 340,000);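 active means melting temperature shift of at least 10% of the positive control shift, at one fixed dose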
MPTP counter – fluorescence retest of MPTP screen hits in isolated mitochondria, single concentration | shares compounds with MPTP inh | membrane potential, Rhodamine 123 fluorescence | inhibition, % at 10 µM | actives 78% (n = 5,000) | AID 624504, 2012; in the data active means inhibition above about 22%;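 further: 0% = DMSO vehicle and 100% = positive control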
* = called active by the depositor; / = no result given; + = active, no number. In the library only some 6.6% were active in any assay of this set; here they are far more common.

SMILES | CSC inhib | Gli-Sufu block | MPTP inh | Beta apoptosis | Mdm2 MdmX PPI | NR3A LBD binder | MPTP counter
Cc1cc(C(=O)Nc2cccc(NC(=O)c3ccco3)c2)ccc1[N+](=O)[O-] | -8.9 | 12.9 | -0.8 | -4.6 | 36.9 | -3.7 | /
FC(F)(F)c1cnc(N2CCN(C(=S)NCc3ccccc3)CC2)c(Cl)c1 | 22.9 | 34.1 | 54.0* | -2.9 | 11.1 | -6.4 | 51.1*
CC(Sc1nc(N)cc(=O)[nH]1)C(=O)Nc1sc2c(c1C#N)CCCC2 (stereo not drawn) | -11.1 | 39.1 | 75.6* | 13.4 | 34.2 | -2.0 | 94.0*
COc1ccc(NC(=S)Nc2cccc(S(=O)(=O)N3CCCCC3)c2)cc1 | 11.8 | 0.7 | 67.9* | 1.7 | -7.9 | -17.7 | 87.7*
Cc1ccc(C)c2c(SC(C)C(=O)NCc3ccco3)nc(-c3ccccc3)nc12 (stereo not drawn) | -3.5 | 11.3 | -5.6 | -3.7 | 17.4 | -0.9 | /
OC[C@@H]1CN(Cc2cccc(C(F)(F)F)c2)C[C@H](n2cnc3c(NCc4ccncc4)ncnc32)O1 | / | / | 0.1 | / | / | / | /
O=S(=O)(c1ccc(-c2csc(Nc3ccc(F)cc3)n2)cc1)N1CCCC1 | -19.6 | 26.0 | 84.4* | 12.8 | -9.5 | 23.6* | 69.4*
Cc1cc(C(=O)CN2C(=O)C(=O)N(Cc3ccco3)C2=O)c(C)n1CCc1ccc(F)cc1 | 57.2 | -5.0 | -1.7 | -21.5 | 38.1 | 1.9 | /
O=c1ccn(C2CCCCC2)c(=O)[nH]1 | / | / | -1.7 | / | / | / | /
CC(C)Nc1nc2nonc2nc1Nc1ccccc1 | 34.0 | 14.3 | 91.3* | 2.9 | 21.5 | 0.9 | 80.6*
COC(=O)c1ccc(NC(=O)Nc2ccc(F)cc2)cc1 | 3.6 | -55.6 | 63.5* | 8.3 | -32.1 | 18.2* | 96.5*
O=[N+]([O-])c1cccc(S(=O)(=O)Nc2nc3ccccc3nc2Nc2cccc(S(=O)(=O)N3CCCCC3)c2)c1 | / | 13.7 | 59.5* | / | / | -4.3 | 30.2*
O=[N+]([O-])c1ccc(C2=NN(CCO)C(=Nc3ccc(OC(F)(F)F)cc3)SC2)cc1 | 89.3* | -10.6 | 54.3* | -10.3 | 17.9 | -8.9 | 52.5*
Cn1nc(C(F)(F)F)c(-c2cccc(C(F)(F)F)c2)c1NC(=O)Nc1ccc(F)cc1 | 4.7 | 6.5 | 78.8* | 19.2 | 35.6 | 2.9 | 81.7*
O=C(CSc1nc2ccc([N+](=O)[O-])cc2[nH]1)NC1CCCCCC1 | 15.0 | 17.7 | 95.2* | 22.3 | -2.3 | -2.7 | 80.5*
Cn1c(N)c(C(=O)Nc2ccccc2F)sc1=S | -10.4 | 2.2 | 2.3 | -1.4 | 12.1 | 2.6 | /
COc1ccc2nc(C(c3ccc(C)cc3)n3c(-c4ccccc4Br)nc4ccccc43)[nH]c2c1 (stereo not drawn) | / | / | -2.0 | / | / | / | /
CC(=O)c1c(C)[nH]c(C(=O)Nc2cccc(S(=O)(=O)N(C)c3ccccc3)c2)c1C | -4.3 | 22.7 | 68.4* | 5.7 | 39.1 | -2.3 | 78.5*
O=C(COC(=O)C(CO)NS(=O)(=O)c1ccc(Br)cc1)Nc1ccc2c(c1)OCCO2 (stereo not drawn) | -14.6 | 1.0 | -0.1 | -0.3 | 21.7 | 0.3 | /
CO/N=C(\C)c1ncc(C(F)(F)F)cc1N1CCOCC1 | -18.2 | 0.9 | 5.5 | -11.9 | -9.8 | -0.1 | /
Cc1cccc(Nc2nc(-c3c(C)nc4ccccn34)cs2)c1 | / | 49.5 | 85.7* | / | 36.2 | -7.0 | 76.1*
COc1cc(/C=C2/CCc3ccccc3C2=O)cc(OC)c1OC | 4.3 | / | 2.4 | -5.1 | 45.4 | -3.4 | /
O=C(Cn1ncc2c3ccccc3n(Cc3ccccc3)c2c1=O)NCc1ccco1 | 1.8 | -4.0 | 1.9 | 6.7 | 43.7 | 0.6 | /
O=c1c2ccccc2nc(COc2ccccc2)n1/N=C/c1cn[nH]c1-c1ccccc1 | 2.7 | -0.1 | -10.3 | 40.7 | 44.3 | -3.0 | /
